# Source: PubChem (Center for Chemical Genomics, University of Michigan)
# TAR Tat displ: HIV-1 TAR-Tat binding disruption; hit rate 0.6% among 100,000; HIV-1 TAR RNA, Tat peptide displacement FRET; active compounds read high; z-score (no concentration beside the values); active = z-score of 3 or more in at least 2 runs
# CDC25B CDK2 inh: human CDC25B-CDK2/CyclinA binding inhibition; hit rate 0.72% among 94,000; z-score (concentration not given with the values); HTRF CDC25B-CDK2/CyclinA binding, anti-His/anti-Flag; active compounds read high; in the data active = z-score above about 3.2
# Numbers without * were called inactive; . = no result shown; ! = not confirmed by another sample. A selection: hits, their analogues and other compounds. The true share with any hit is near 0.9%.
SMILES,TAR Tat displ,CDC25B CDK2 inh
CCCCOc1ccc(C2SCC(=O)Nc3n[nH]c(C)c32)cc1 (stereo not drawn),1.8,-2.3
N#CC1=C(N)Oc2c(c(=O)oc3ccccc23)C1c1cccc(Br)c1 (stereo not drawn),.,-2
Cc1cccc(CNCCc2c[nH]c3ccccc23)c1,0.75,16*
NCCc1cc(O)c(O)cc1O,29*,.
COc1ccccc1-c1cc2nc(C)cc(N3CCN(c4nc(C)cc(C)n4)CC3)n2n1,0.32,-0.62
Cn1c(N2CCNCC2)cc(=O)n(C)c1=O,1.7,-3
COc1cccc(C(c2c(O)c3ccccc3oc2=O)c2c(O)c3ccccc3oc2=O)c1OC,.,-1.2
COc1ccc(OC)c(C(c2c(O)c3ccccc3oc2=O)c2c(O)c3ccccc3oc2=O)c1,.,-2.6
Cc1cc(C)nc(-n2nc(C)c3c2NC(=O)CSC3c2ccc(F)cc2F)n1 (stereo not drawn),-1.4,-1.3
CN(C)[C@@H]1C(=O)C(C(N)=O)=C(O)[C@@]2(O)C(=O)C3=C(O)c4c(O)ccc(Cl)c4[C@@](C)(O)[C@H]3C[C@@H]12,12*,.
COc1ccc(C2SCC(=O)Nc3n[nH]c(C)c32)c(OC)c1 (stereo not drawn),1.7,0.18
CCCCCn1cc(C(=O)Cc2ccccc2C)c2ccccc21,-0.25,.
COc1ccc(CC2NCCc3cc(OC)c(OC)cc32)cc1OC (stereo not drawn),37*,-0.3
Nc1c(C(=O)NCc2ccccc2)c2nc3ccccc3nc2n1Cc1ccco1,-4.3,12*
CC(N)[C@H](O)c1ccc(O)c(O)c1 (stereo partly drawn),.,-3.3
Cc1ccccc1-n1nc(C)c2c1NC(=O)CSC2c1ccccc1 (stereo not drawn),2.9,-2.7
CCC1(C(=O)c2ccc(F)cc2)C2c3cc(Br)ccc3OC(=O)C21C(=O)OC (stereo not drawn),0.73,0.72
C=CC[N+]12CN3CN(CN(C3)C1)C2,.,4.3*
O=[N+]([O-])c1cc(O)c(O)c([N+](=O)[O-])c1,9.5*,-3.6
c1coc(CNCCc2c[nH]c3ccccc23)c1,-0.14,14*
C[C@@H]1NCCc2cc(O)c(O)cc21,19*,.
Cc1cc(C)nc(-n2nc(-c3ccccc3)c3c2NC(=O)CSC3c2cc(F)cc(F)c2)n1 (stereo not drawn),-0.11,-1.8
CCOc1ccc(C2SCC(=O)Nc3c2c(C)nn3-c2nc(C)cc(C)n2)cc1OC (stereo not drawn),1.6,-1.6
Cc1cc(C)nc(-n2nc(C)c3c2NC(=O)CSC3c2cccc(Br)c2)n1 (stereo not drawn),0.07,-0.97
O=C(N1CCOCC1)C(F)(F)S(=O)(=O)F,.,-0.14
SMILES,TAR Tat displ,CDC25B CDK2 inh
CN1CCc2nc(SCc3cccnc3)c(C#N)cc2C1,-2.5,19*
COc1ccc(CCNC2(C#N)CCCCC2)cc1OC,.,-0.88
CCC(=O)N1N=C2C3CCN(CC3)C2C1c1ccc(SC)cc1 (stereo not drawn),0.85,-1.7
CC(=O)N1N=C2C3CCN(CC3)C2C1c1ccc(Cl)cc1 (stereo not drawn),0.7,-0.25
COc1cc(C2C(C#N)=C(N)Oc3c2c(=O)oc2ccccc32)cc(OC)c1OC (stereo not drawn),.,-1.3
CC[n+]1c(Cc2nn3c(C)cc(C)nc3[n+]2CC)nn2c(C)cc(C)nc21,.,-4.2
Cc1o[nH]c(=O)c1CC(N)C(=O)O (stereo not drawn),.,-1.1
COc1ccc(CCNCc2ccc(OC)c(OC)c2)cc1OC,-1.2,-0.56
Cc1nn(-c2ccc(Cl)cc2)c2c1C(c1ccc(F)cc1F)SCC(=O)N2 (stereo not drawn),-1.5,-1.1
CN1CCc2cc(O)cc3c2[C@H]1Cc1ccc(O)c(O)c1-3,.,-0.62
COc1ccc(Cc2nccc3cc(OC)c(OC)cc23)cc1OC,1.6,13*
CN1CSC2=C(C#N)C(c3cccc(Br)c3)CC(=O)N2C1 (stereo not drawn),0.16,5.2*
O=C(NC1CCCCC1)c1cc2ccccc2oc1=O,.,-0.18
CC(C)n1c(C(=O)c2cccc3ccccc23)nc2ccccc21,.,2
[Cl-].[Cl][Pt].[NH2-].[NH2-].c1ccncc1,.,3.7*
c1ccc2c(c1)[nH]c1cnccc12,3.3,.
CCN1CCc2nc3sc(C(=O)OC)c(N)c3cc2C1,-2.1,2.6
Cc1nccc2c1[nH]c1ccccc12,19*,-1.2
CCC(C)C(=O)O[C@H]1[C@H](O)C2C(CN3CC(C)CCC3[C@@]2(C)O)C2C[C@]34O[C@]5(O)C(OC(=O)C(C)(O)C(C)O)CC[C@@]3(C)C5C(OC(C)=O)[C@@H](OC(C)=O)C4[C@@]21O (stereo partly drawn),0.53,.
CCOC(=O)C12C(=O)Oc3ccc(Br)cc3C1C2(CC)C(=O)c1ccccc1 (stereo not drawn),0.21,15*
COc1cc2c3c(c1OC)-c1ccccc1CC3N(C)CC2 (stereo not drawn),-9.2,.
c1ccc(-n2cccc2-c2nc(N3CC3)nc(N3CC3)n2)cc1,.,16*
CCCCCn1cc(C(=O)c2cccc3ccccc23)c2ccc(OC)cc21,1.2,.
